Screens deposited in PubChem BioAssay by National Center for Advancing Translational Sciences (NCATS).
Rows were chosen to be rich in hits. Some 12% of all compounds tested hit in one or more screens of this group.
Shiga toxin inh – A qHTS for Small Molecule Inhibitors of Shiga Toxin | Vero cells, Shiga toxin protein synthesis inhibition reporter | inhibition, % at 38.7 µM | hit rate 9.2% among 290,000 | AID 2315, 2010; in the data active = inhibition mostly above about 28%, no sharp cut-off; inactive = mostly below about 43%
FMDV antiviral – High Throughput Screening for Foot and Mouth Disease Virus Antivirals. FMDV antiviral cell-based qHTS. Potency, µM (doses to about 57.9 µM), actives largely listed as inhibitors. hit rate 1.2% among 410,000. AID 1159524, 2015; calls by dose curve; tested in HEK293T cells; note: read-out not given here; nearly all actives have a fitted effect of over 45% in size
Sm TGR block – qHTS Assay for the Inhibitors of Schistosoma Mansoni Peroxiredoxins; purified TGR, DTNB reduction, TNB absorbance 405 nm; Potency, µM (titrated, usually from 114 µM), most hits filed as inhibitors; hit rate 3% among 360,000; AID 485364, 2010; active = well fitted inhibition curve with a large enough effect; inconclusive = small, poorly fitted or top-dose-only effect; inactive = no such curve, though single readings can be large or run the other way; note: nearly all actives have a fitted effect of over 60% in size
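TGR 20 nM + NADPH 100 uM (dispensed conc.), cpd preinc 15 min RT; start with NADPH (500 uM addition) then DTNB (15 mM addition). Kinetic TNB absorbance, 405 nm filter. Four-parameter Hill fit across titration.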
Cycloheximide cs – Cycloheximide Counterscreen for Small Molecule Inhibitors of Shiga Toxin; cell reporter, cycloheximide protein synthesis inhibition counterscreen; hit rate 12% among 300,000; max response, %; in the data active = max response mostly above about 13%, no sharp cut-off; inactive = mostly below about 14%; note: read at 38.3 µM for the half of the compounds with a filed dose
Hits are given with their value; . = inactive; ? = inconclusive; / = not tested or not shown.

SMILES | Shiga toxin inh | FMDV antiviral | Sm TGR block | Cycloheximide cs
CCCSc1nnc(NC(=O)CSc2sc3c(O)cc(=O)[nH]c3c2C#N)s1 | . | . | 40µM | .
Cc1ccc(Oc2ccc(NC(=O)c3ccco3)cc2)cc1 | 99 | . | . | 67
O=C(NCCc1cnn(-c2ccccc2)c1)c1cc(COc2c(F)cccc2F)on1 | 67.6 | . | . | 27.2
Cc1ccc(OCC(=O)N/N=C\c2cccs2)c([N+](=O)[O-])c1 | 37.0 | . | . | 39.1
Nn1c(CSc2ccccn2)nc2ccccc2c1=O | 82.8 | . | . | 43.7
O=C(Nc1cc(Sc2nc3ccccc3s2)cc([N+](=O)[O-])c1)c1ccccc1 | . | ? | . | .
Cc1cccc(Nc2nnc(SC(C)C(=O)NC3CC3)s2)c1 (configuration not stated) | / | . | . | /
Cc1nn(-c2ccccc2)c2sc(C(=O)Nc3cccc(Cl)c3)cc12 | / | . | . | /
O=C(Nc1ccc(N=Nc2ccccc2)cc1)c1ccccc1Cl | 73 | . | . | 27
COc1ccc(C(=O)/C=C/Nc2ccc(S(=O)(=O)Nc3cccc(C(C)=O)c3)cc2)cc1 | 93.4 | . | . | 39.1
Cc1nn(-c2ccccc2)c2sc(C(=O)NC3CC3)cc12 | 81 | . | . | 52
O=C(CSc1nnc2scc(-c3ccc(Cl)cc3)n12)Nc1ccc(F)cc1 | / | . | . | /
O=C(Nc1ccc(-c2cn3cccnc3n2)cc1)c1ccccc1F | / | . | . | /
Cc1ccccc1Nc1nc2ccccc2s1 | 135.1 | . | . | 66.4
COc1cccc(-n2c(SCc3cccc(C)c3)nc3c([nH]c4ccccc43)c2=O)c1 | / | . | . | /
Cc1ccc(/C=C/c2onc(C)c2S(=O)(=O)N2CCC(C(=O)N(CCC(C)C)Cc3ccco3)CC2)cc1 | / | . | . | /
CC(Cl)C(=O)Nc1c2c(nn1-c1ccccc1)CSC2 (configuration not stated) | . | . | . | .
CCC(C)(C)n1nnnc1C(c1cc2cc(C)cc(C)c2[nH]c1=O)N1CCN(C(=O)c2ccco2)CC1 (configuration not stated) | . | / | 18µM | .
Cc1occc1C(=O)N/N=C/C=C/c1ccccc1 | . | . | . | 41
Cc1ccc(-n2c(C)cc(C(=O)CN3CCOCC3)c2C)cc1C | . | . | . | .
COc1ccc(NCc2cc3ccc(OC)cc3n(CC(=O)Nc3cccc(OC)c3)c2=O)cc1 | / | . | . | /
N/C(=N\OC(=O)c1ccncc1)c1cccc([N+](=O)[O-])c1 | / | . | . | 27
Cc1ccc2oc(C(=O)Nc3cccc(Cl)c3)cc(=O)c2c1 | / | . | . | /
O=c1c2[nH]c3ccc(F)cc3c2nc2n1CCCS2 | 54 | . | . | 25
CCN1CCc2c(sc(NC(=O)c3ccc(S(=O)(=O)N(CC)c4ccccc4)cc3)c2C(N)=O)C1 | . | 25µM | . | .
SMILES | Shiga toxin inh | FMDV antiviral | Sm TGR block | Cycloheximide cs
CCOc1ccc(/C=C/c2c([N+](=O)[O-])c(=O)n(C)c(=O)n2C)cc1 | . | . | . | .
CCC(=O)N1CCc2cc(S(=O)(=O)CCC(=O)N3CCN(c4cc(C)ccc4C)CC3)ccc21 | / | . | . | /
Cc1cccc(NC(=O)CNC(=O)Cn2ncc(Cl)c(Cl)c2=O)c1C | / | 22µM | / | /
CCCNC(=O)C1CC(=O)N(c2ccc(OCc3ccc(Cl)cc3)cc2)C1 (configuration not stated) | / | . | . | 27.1
Cc1cnc(-n2ncc(C(=O)N(C)C3CCOC3)c2-c2cccs2)nc1-c1ccc(F)cc1 (configuration not stated) | / | . | / | /
Cc1ccc(S(=O)(=O)N2CCc3cc(C(=O)Nc4c(F)cccc4F)ccc32)cc1 | / | . | . | /
CCc1ccccc1NC(=O)c1nnn(Cc2ccc(Cl)cc2)c1N | / | . | . | /
Cc1cnc(C(=O)OCC(=O)c2ccccc2)cn1 | / | . | . | /
CCOC(=O)c1coc(CNC(=O)c2c(C)oc3c2CCCC3)c1 | . | ? | . | .
Cc1ccccc1Cn1nnc(-c2ccc(C(=O)O)cc2)n1 | . | . | . | .
CC(C)(O)c1cc(=O)sc2nc3ccccc3n12 | 70 | . | . | 32
COc1ccc(NC(=O)c2ccc(Cl)c(NC(=O)c3ccncc3)c2)cc1 | . | / | . | .
CCN1CCN(C(c2cccnc2)c2c(NC(=O)c3ccco3)sc(C)c2C)CC1 (configuration not stated) | / | . | 20µM | /
COc1cc(Cl)ccc1OCc1cc(C(=O)NCC(C)(C)N2CCOCC2)no1 | 50 | . | ? | 43
Cc1ccc(NC(=O)c2cc3ccccc3o2)cc1S(=O)(=O)N(C)C | . | . | . | 54
